In the library only some 12% were active in any assay of this set; here they are far more common.
JMJD2A Tudor inh: qHTS Assay for Inhibitors of JMJD2A-Tudor Domain; actives 4.4% (n = 390,000); AlphaScreen JMJD2A-Tudor / H3K4me3 peptide binding; Lysine-specific demethylase 4A (Homo sapiens), O75164; Potency, µM (doses to about 114 µM), hits mostly inhibitors; note: nearly all actives have a fitted effect of over 50% in size
PI5P4Ka inh: qHTS for Inhibitors of phosphatidylinositol 5-phosphate 4-kinase (PI5P4K). max response, %. PI5P4Kalpha enzyme, ADP-Glo luminescence, 60 min; hits give low values. actives 1.2% (n = 330,000). Phosphatidylinositol 5-phosphate 4-kinase type-2 alpha (Homo sapiens), P48426. AID 652105, 2013; active = max response of -50% or lower; inconclusive = between -30% and -50%; inactive = -30% or higher; note: value at the top dose of about 77 µM
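ADP-Glo luminescence end-point read after a 60 min room-temperature kinase reaction of PI5P4Kalpha plus substrate, initiated with ATP at 5 microM final. Buffer: 0.038 M HEPES pH 7.4, EGTA, 0.1% CHAPS, 5% DMSO.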
BAZ2B inh: qHTS Assay for Inhibitors of BAZ2B. AlphaScreen BAZ2B-H3K14Ac peptide displacement. Potency, µM (top dose mostly 114 µM), most hits filed as inhibitors. actives 4.4% (n = 360,000); note: nearly all actives have a fitted effect of over 60% in size
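Protein-peptide AlphaScreen: BAZ2B 50 nM, b-H3K14Ac 50 nM, 1x PBS pH 7.4 + 0.01% Tween-20. Preincubation 30 min RT; cpd 30 min RT (top 110 uM); beads 20 min RT, light-protected.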
PLK1 PBD inh: qHTS for Inhibitors of PLK1-PDB (polo-like kinase 1 - polo-box domain): Primary Screen; AID 720504, 2013; Serine/threonine-protein kinase PLK1 (Homo sapiens), P53350; Plk1 PBD binding of FITC phosphopeptide, fluorescence polarization; actives 2.8% (n = 360,000); Potency, µM, actives largely listed as inhibitors; note: series mostly up to about 57 µM; nearly all actives have a fitted effect of over 65% in size
HP1b binding inh: HTS for Inhibitors of HP1-beta Chromodomain Interactions with Methylated Histone Tails. Chromobox protein homolog 1 (Homo sapiens), P83916. AlphaScreen HP1-beta / biotin-H3K9me3 peptide binding. Potency, µM (top dose mostly 114 µM), usual class: inhibitors. actives 0.56% (n = 390,000). AID 540317, 2011; note: nearly all actives have a fitted effect of over 70% in size
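AlphaScreen: HP1-beta (50 nM) preformed 30 min with biotin-H3(1-18)K9me3 peptide (50 nM) in PBS pH 7.4, 0.01% Tween-20. Compound added for 30 min at RT, then streptavidin donor/nickel chelate acceptor beads (10 ug/mL) for 30 min.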
G9a block: qHTS Assay for Inhibitors of Histone Lysine Methyltransferase G9a. AID 504332, 2011. actives 8.8% (n = 350,000). G9a H3K9 monomethylation, AlphaScreen, 2 h. Histone-lysine N-methyltransferase EHMT2 (Homo sapiens), Q96KQ7. Potency, µM (top dose mostly 102 µM), usual class: inhibitors; note: nearly all actives have a fitted effect of over 75% in size
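Using a bead-based AlphaScreen, monomethylated H3K9 product from 2 h room-temperature reactions (G9a 20 nM, peptide 500 nM, SAM 20 uM) was detected with 0.5 ug/mL rabbit anti-H3K9me1 antibody.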
Hits are given with their value; ! = a repeat was not active; [ ] = remark or other dose. Unless noted, calls come from the whole dose curve; as a rule, active = well fitted curve in the direction sought with a large enough effect; inconclusive = small, poorly fitted or top-dose-only effect, or another doubt; inactive = no such curve, though single readings can be large; an effect the other way counts as inactive or inconclusive.

Results for COc1ccc(Br)cc1/C(C)=N/NC1=NCCN1 ?
JMJD2A Tudor inh: inactive; PI5P4Ka inh: inactive; BAZ2B inh: inactive; PLK1 PBD inh: inactive; HP1b binding inh: inactive; G9a block: inconclusive

How did CCOC(=O)C1=C(C)N(CCO)C(=O)NC1c1ccccc1 (stereo not drawn) do in these assays?
JMJD2A Tudor inh: inactive; BAZ2B inh: inactive; PLK1 PBD inh: inactive; HP1b binding inh: inactive; G9a block: inactive

Results for CCN1CCN(C(=O)/C=C/c2ccc(C(C)C)cc2)CC1 ?
JMJD2A Tudor inh: inactive; PI5P4Ka inh: inactive; PLK1 PBD inh: inactive; HP1b binding inh: inactive

Results for COc1cc(CNC2CCCc3ccccc32)cc(OC)c1OC (stereo not drawn) ?
JMJD2A Tudor inh: 10µM; PI5P4Ka inh: inactive; BAZ2B inh: 71µM; PLK1 PBD inh: inactive; HP1b binding inh: inconclusive; G9a block: inconclusive

How did O=S(=O)(Nc1ccc(S(=O)(=O)Nc2ccccc2)cc1)c1ccccc1 do in these assays?
JMJD2A Tudor inh: inactive; PI5P4Ka inh: inactive; BAZ2B inh: inactive; PLK1 PBD inh: inactive; HP1b binding inh: inactive; G9a block: inactive

How did COc1ccc(-c2csc(Nc3ccc(S(=O)(=O)Nc4cc(OC)nc(OC)n4)cc3)n2)cc1 do in these assays?
JMJD2A Tudor inh: inconclusive; PI5P4Ka inh: inactive; BAZ2B inh: 44.7µM; PLK1 PBD inh: 23.8µM; HP1b binding inh: inconclusive; G9a block: inactive

What do the screens show for `CCSc1ccccc1C(=O)Nc1ccc(-c2nc3ccccc3s2)c(O)c1`?
JMJD2A Tudor inh: inactive; BAZ2B inh: inactive; HP1b binding inh: inactive; G9a block: inactive

How did NC(=O)C1CCN(c2nc(-c3ccc(F)cc3)cs2)CC1 do in these assays?
JMJD2A Tudor inh: inactive; BAZ2B inh: 56µM!; HP1b binding inh: inactive; G9a block: inactive[12.7 µM]

How did CC(C)(C)C(=O)CSc1nc2ncc(Br)cc2[nH]1 do in these assays?
JMJD2A Tudor inh: inconclusive; PI5P4Ka inh: inactive; BAZ2B inh: inactive; PLK1 PBD inh: inactive; HP1b binding inh: inactive; G9a block: 50.1µM

Results for Cc1occc1-c1nnc(SCC(=O)Nc2ccccc2)n1C ?
JMJD2A Tudor inh: inactive; PI5P4Ka inh: inactive; BAZ2B inh: inactive; PLK1 PBD inh: inactive; HP1b binding inh: inactive; G9a block: inactive[12.7 µM]

How did CCOc1ccc2nc3cc(NCc4ccc(OC)cc4)ccc3c(N)c2c1 do in these assays?
JMJD2A Tudor inh: inconclusive; PI5P4Ka inh: inconclusive; BAZ2B inh: inconclusive; PLK1 PBD inh: inconclusive; HP1b binding inh: inactive; G9a block: 35µM

Results for CCOc1cc(C(=S)N2CCOCC2)ccc1OC(=O)c1ccccc1 ?
JMJD2A Tudor inh: inactive; PI5P4Ka inh: inactive; BAZ2B inh: inconclusive; PLK1 PBD inh: inconclusive; HP1b binding inh: inactive; G9a block: 22µM

Results for CC1(C)Cc2c(c(-c3ccco3)nc3sc4c(NCCCO)ncnc4c23)CO1 ?
JMJD2A Tudor inh: inactive; PI5P4Ka inh: inactive; BAZ2B inh: inactive; PLK1 PBD inh: inactive; HP1b binding inh: inactive

What do the screens show for `CC(N)=O`?
G9a block: 0.794µM

Results for Cc1ccc(Cl)cc1-c1ccc(C=Nc2ccc(N3CCOCC3)cc2)o1 ?
JMJD2A Tudor inh: 35.5µM; PI5P4Ka inh: inactive; BAZ2B inh: 28.2µM; PLK1 PBD inh: inactive; HP1b binding inh: inconclusive; G9a block: inconclusive

What do the screens show for `O=C(c1ccco1)N1CCN(Cc2cccnc2)CC1`?
JMJD2A Tudor inh: 3.55µM; PI5P4Ka inh: inactive; BAZ2B inh: 25.1µM; PLK1 PBD inh: inactive; HP1b binding inh: inactive; G9a block: 3.55µM

Results for O=C(NCc1ccccc1)c1ccccc1C(=O)c1ncc[nH]1 ?
JMJD2A Tudor inh: inactive; PI5P4Ka inh: inactive; BAZ2B inh: inconclusive; PLK1 PBD inh: inactive; HP1b binding inh: inactive; G9a block: 13µM

Results for CCOC(=O)c1c(C)[nH]c(C(=O)CSc2nnc(-c3cccs3)n2Cc2ccccc2)c1C ?
JMJD2A Tudor inh: inactive; BAZ2B inh: inactive; PLK1 PBD inh: inactive; HP1b binding inh: inactive; G9a block: inactive

How did O=[N+]([O-])c1ccc2c(c1)nc1n2CCSC1 do in these assays?
JMJD2A Tudor inh: inactive; PI5P4Ka inh: inactive; BAZ2B inh: inactive; PLK1 PBD inh: inactive; HP1b binding inh: inactive; G9a block: inconclusive

What do the screens show for `O=C(Oc1cc(=O)oc2c1c(=O)n1c3c(cccc23)CC1)c1ccccc1`?
JMJD2A Tudor inh: inconclusive; PI5P4Ka inh: inactive; BAZ2B inh: 50µM; PLK1 PBD inh: inconclusive; HP1b binding inh: inactive

Results for COc1ccc(CNC(=O)CCCc2ccccc2)cc1 ?
JMJD2A Tudor inh: inactive; PI5P4Ka inh: inactive; BAZ2B inh: inactive; PLK1 PBD inh: inactive; HP1b binding inh: inconclusive; G9a block: inactive

Results for O=C(COC(=O)c1ccccc1O)Nc1ncc(Cl)cc1Cl ?
JMJD2A Tudor inh: inconclusive; PI5P4Ka inh: inconclusive; BAZ2B inh: 50µM; PLK1 PBD inh: inconclusive; HP1b binding inh: inactive; G9a block: 35µM

What do the screens show for `COc1ccc(Br)cc1CNC(=O)C(C)n1nc(C)n2c(cc3occc32)c1=O` (stereo not drawn)?
JMJD2A Tudor inh: inactive; BAZ2B inh: inactive; HP1b binding inh: inactive; G9a block: inactive

What do the screens show for `COc1ccc(-c2csc(C(C)(O)c3cccnc3)n2)cc1` (stereo not drawn)?
PI5P4Ka inh: inactive; PLK1 PBD inh: inactive

Results for O=C(Cc1ccc(Br)cc1)Nc1ccc(S(=O)(=O)N2CCCC2)cc1 ?
BAZ2B inh: inactive

How did CN(C)S(=O)(=O)c1cccc(NC(=S)Nc2ccc3cn[nH]c3c2)c1 do in these assays?
JMJD2A Tudor inh: inactive; PI5P4Ka inh: inactive; BAZ2B inh: inactive; PLK1 PBD inh: 21µM; HP1b binding inh: inactive; G9a block: inactive

How did Cc1cc(NS(=O)(=O)c2ccc(NC(=O)/C=C/c3cccc(Cl)c3)cc2)no1 do in these assays?
JMJD2A Tudor inh: inactive; PI5P4Ka inh: inactive; BAZ2B inh: inconclusive; PLK1 PBD inh: inactive; HP1b binding inh: inactive; G9a block: inactive

What do the screens show for `Cc1ccc(CCNC(=O)c2nnc(CS(=O)(=O)c3ccccc3)o2)cc1`?
JMJD2A Tudor inh: inactive; PI5P4Ka inh: inactive; BAZ2B inh: inactive; PLK1 PBD inh: inactive; HP1b binding inh: inactive; G9a block: inactive

What do the screens show for `Cc1ccc(O)c(N)c1`?
JMJD2A Tudor inh: inactive; PI5P4Ka inh: inactive; BAZ2B inh: inactive; PLK1 PBD inh: inactive; HP1b binding inh: inactive; G9a block: inactive[0.501 µM]

Screening results deposited in PubChem BioAssay by National Center for Advancing Translational Sciences (NCATS).
